About 83,000 compounds went through this panel and 20% of them were active in at least one assay; those are over-represented in the sample as a whole.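 How to read the values: 0–100, growth inhibition (40 = 60% inhibited); 0, no net growth; -100 to 0, cell death (-40 = 40% of starting cells died; -100 = all dead).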 Values without a mark were called inactive. Calls of active or inactive are those of the source. Rule for the calls: active = growth percent below 10; inactive = the rest.

Some test systems named below: DU-145 prostate; K-562 leukemia; MALME-3M melanoma; MDA-MB-231 breast; RXF 393 renal; SF-268 CNS; SF-295 CNS; SF-539 CNS; UACC-257 melanoma; M14 melanoma; HCT-15 colon; HT29 colon; SNB-75 CNS; SNB-19 CNS; U251 CNS; PC-3 prostate; SK-MEL-5 melanoma; UACC-62 melanoma; LOX IMVI melanoma; SK-MEL-28 melanoma.
Common to all, as to assay: NCI-60 one-dose screen, 48 h (100 = growth as untreated, 0 = no growth, -100 = all killed)
Holding throughout (settings): 10 µM unless noted

As to `CCCCCCNC(=O)Oc1ccc(/C(=C(\C)c2ccc(OC)cc2)c2ccc(OCCN3CCCCC3)cc2)cc1`, the growth with DU-145 prostate was 79.7%; in the experiment with K-562 leukemia it was 6.45% (active); in the experiment on MALME-3M melanoma it was 34.8%; in the experiment on MDA-MB-231 breast, 73.6%; with RXF 393 renal it was 47.2%; with SF-268 CNS it was 71.8%. For the same compound, the growth with SF-295 CNS was 33.3%; in the experiment on SF-539 CNS it was 27.1%; with UACC-257 melanoma, -1.88% (active); in the experiment with M14 melanoma, -37% (active); in the experiment on HCT-15 colon, 2.35% (active); in the experiment on HT29 colon, 4.52% (active). Also, the growth in the experiment on SNB-75 CNS is 69.4%; in the experiment on SNB-19 CNS, 83.9%; in the experiment on U251 CNS, 54.4%; with PC-3 prostate, 54.1%; in the experiment on SK-MEL-5 melanoma, 57.6%; in the experiment on UACC-62 melanoma, 39.2%. The growth in the experiment on LOX IMVI melanoma is 24.5%; in the experiment with SK-MEL-28 melanoma, 25.2%.
`CC(C)(C)NC(=O)C(OC(=O)c1cccc(Cl)c1)c1ccc(Cl)cc1` (stereo not drawn): the growth in the experiment on DU-145 prostate was 103%; in the experiment on K-562 leukemia, 92.5%; in the experiment with MALME-3M melanoma it was 103%; with MDA-MB-231 breast, 112%; with RXF 393 renal, 111%; in the experiment on SF-268 CNS, 100%. Besides, the growth is 98.1% in the experiment on SF-295 CNS; 95.1% in the experiment on SF-539 CNS; 97.1% in the experiment on UACC-257 melanoma; 94.1% with M14 melanoma; 103% in the experiment on HCT-15 colon; 87.6% in the experiment with HT29 colon. In addition, the growth was 103% in the experiment on SNB-75 CNS; 103% in the experiment on SNB-19 CNS; 94.5% in the experiment with U251 CNS; 94% with PC-3 prostate; 98.2% in the experiment with SK-MEL-5 melanoma; 104% in the experiment with UACC-62 melanoma. For the same compound, the growth in the experiment on LOX IMVI melanoma was 94.1%.
With `Cc1nc2nc(SCC(=O)O)[nH]c2c(=O)[nH]1`, the growth in the experiment with DU-145 prostate was 113%; with K-562 leukemia it was 94.9%; with MALME-3M melanoma, 112%; in the experiment on MDA-MB-231 breast, 110%; in the experiment with RXF 393 renal it was 109%; in the experiment with SF-268 CNS, 108%. The growth in the experiment on SF-295 CNS is 97.9%; in the experiment with SF-539 CNS it was 97.6%; with UACC-257 melanoma, 96.7%; in the experiment on M14 melanoma, 102%; in the experiment on HCT-15 colon, 103%; in the experiment with HT29 colon, 96.8%. Besides, the growth in the experiment on SNB-75 CNS is 110%; with SNB-19 CNS, 92.5%; in the experiment with U251 CNS it was 96.8%; in the experiment on PC-3 prostate it was 96.6%; in the experiment on SK-MEL-5 melanoma it was 100%; in the experiment on UACC-62 melanoma, 96.4%. Moreover, in the experiment with LOX IMVI melanoma, the growth is 95.3%.
For `OC(COc1ccccc1)CN1CCN(c2ccc(Cl)cc2)CC1` (stereo not drawn), the growth in the experiment on DU-145 prostate was 110%; with K-562 leukemia, 73.8%; with MALME-3M melanoma, 128%; with MDA-MB-231 breast it was 94%; in the experiment on RXF 393 renal, 113%; in the experiment on SF-268 CNS, 99.4%. Also, the growth with SF-295 CNS was 111%; in the experiment with SF-539 CNS it was 116%; in the experiment with UACC-257 melanoma, 87.7%; in the experiment with M14 melanoma, 101%; in the experiment on HCT-15 colon it was 115%; in the experiment on HT29 colon, 101%. The growth in the experiment with SNB-75 CNS is 95.2%; with SNB-19 CNS, 95.4%; in the experiment with U251 CNS it was 102%; with PC-3 prostate it was 82%; with SK-MEL-5 melanoma, 96.2%; with UACC-62 melanoma, 90.3%. Moreover, in the experiment on LOX IMVI melanoma, the growth was 101%.
As to `COc1c(N2CC3CCCN(C(C)=O)C3C2)c(F)cc2c(=O)c(C(=O)N[C@H]3C(O)[C@@H](O)C(CO)O[C@H]3O)cn(C3CC3)c12` (stereo partly drawn), the growth was 112% with DU-145 prostate; 103% with K-562 leukemia; 117% in the experiment on MALME-3M melanoma; 103% in the experiment on MDA-MB-231 breast; 128% with RXF 393 renal; 92.3% in the experiment with SF-268 CNS. For the same compound, the growth with SF-295 CNS is 103%; in the experiment with SF-539 CNS, 103%; in the experiment on UACC-257 melanoma, 103%; with M14 melanoma, 110%; in the experiment with HCT-15 colon it was 98.5%; in the experiment with HT29 colon, 105%. In addition, the growth was 100% in the experiment with SNB-75 CNS; 99.4% in the experiment on SNB-19 CNS; 102% in the experiment with U251 CNS; 108% in the experiment on PC-3 prostate; 101% in the experiment on SK-MEL-5 melanoma; 101% with UACC-62 melanoma. For the same compound, the growth in the experiment on LOX IMVI melanoma is 87.1%.
For the compound `COc1c(B(O)O)cc(C)cc1-c1nc2ccc3[nH]ncc3c2c2c1CCCC2`, the growth in the experiment on DU-145 prostate is 72.6%; with K-562 leukemia, 24.1%; with MALME-3M melanoma, 91.6%; with MDA-MB-231 breast, 23.4%; with RXF 393 renal it was -2.67% (active); with SF-268 CNS it was 50%. In addition, the growth with SF-295 CNS is 53.1%; in the experiment with SF-539 CNS, 12.5%; in the experiment with UACC-257 melanoma, 102%; in the experiment on M14 melanoma, 97.4%; in the experiment on HCT-15 colon, 21.6%; in the experiment with HT29 colon it was 38.6%. For the same compound, the growth with SNB-75 CNS was -34.4% (active); with SNB-19 CNS, 74%; with U251 CNS, 60.6%; in the experiment on PC-3 prostate it was 61.9%; in the experiment with SK-MEL-5 melanoma, 80.4%; in the experiment with UACC-62 melanoma, 69.5%. The growth in the experiment with LOX IMVI melanoma is 30.7%.
For the compound `O=c1c2cc(F)ccc2sc2c(NCCCNCCO)nc3ccccc3c12`, the growth with DU-145 prostate is 8.53% (active); in the experiment with K-562 leukemia, -44.3% (active); in the experiment on MALME-3M melanoma, 69.5%; in the experiment on MDA-MB-231 breast it was -33.1% (active); with RXF 393 renal it was 44.8%; with SF-268 CNS, 41.6%. Besides, the growth in the experiment on SF-295 CNS is 65.3%; with SF-539 CNS, -24.1% (active); in the experiment with UACC-257 melanoma, 91.2%; with M14 melanoma, -79% (active); with HCT-15 colon, -9.91% (active); in the experiment on HT29 colon, -53.3% (active). Also, the growth was 53.8% with SNB-75 CNS; 58.5% with SNB-19 CNS; 6.22% (active) with U251 CNS; 25.2% with PC-3 prostate; 70.5% with SK-MEL-5 melanoma; -39.4% (active) in the experiment with UACC-62 melanoma. Besides, the growth with LOX IMVI melanoma was -94.1% (active).
Take `O=c1ccn(Cc2cn(-c3c4ccccc4nc4ccccc34)nn2)c(=O)[nH]1`: the growth in the experiment with DU-145 prostate is 74.6%; with K-562 leukemia it was 33.1%; in the experiment on MALME-3M melanoma it was 98.6%; in the experiment with MDA-MB-231 breast it was 89.4%; with RXF 393 renal, 98.2%; in the experiment on SF-268 CNS, 99.6%. For the same compound, the growth with SF-295 CNS is 106%; in the experiment with SF-539 CNS, 101%; with UACC-257 melanoma it was 85.6%; in the experiment with M14 melanoma, 98.4%; with HCT-15 colon it was 91.6%; with HT29 colon, 104%. For the same compound, the growth is 102% with SNB-75 CNS; 94.1% in the experiment on SNB-19 CNS; 89.5% in the experiment with U251 CNS; 97.5% in the experiment on PC-3 prostate; 91.3% in the experiment with SK-MEL-5 melanoma; 91.4% with UACC-62 melanoma. In the experiment on LOX IMVI melanoma, the growth was 74.2%.
